Shown are actives, neighbours in structure and some others; about 3.8% of the full set was active somewhere.
GCN5L2 inh = inhibitors of human GCN5L2 histone acetyltransferase; Q92830; GCN5L2 HAT assay, ThioGlo1 CoA-SH fluorescence; Potency, µM (titrated, usually from 58.9 µM), actives largely listed as inhibitors; 390,000 compounds, 0.21% hits; AID 504327
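qHTS, 1536-well. 20nM enzyme, pH 7.5 HEPES/EDTA/Tween-20 buffer; 15 min compound preinc., RT. Start: 75uM H3(1-25), 70uM AcCoA, 50uM ThioGlo1. Read Ex340/Em540 at t=0 (autofluorescence flag) and t=20 min.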
Sfp inh = Sfp phosphopantetheinyl transferase inhibition. Q9F4F7. Biochemical Sfp PPTase activity, qHTS. Potency, µM, hits mostly inhibitors. 310,000 compounds, 3.5% hits. AID 1490;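 note: the enzyme is Sfp with the accession as filed and its product quenches rhodamine fluorescence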
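Sfp 15 nM + cpd, 15 min RT; start w/ rhodamine-CoA 5 uM, BHQ-2-YbbR 12.5 uM (final); 50 mM Hepes pH 7.6, 10 mM MgCl2, 0.01% NP-40, 0.01% BSA; read 525/598 nm at 0 and 30 min.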
VDR inh = inhibitors of human vitamin D receptor; VDR-SRC2-3 peptide fluorescence polarization, 2 h; AID 504847; Potency, µM, actives largely listed as inhibitors; 400,000 compounds, 0.93% hits; P11473
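After 23 nl compound addition and a short centrifugation, plates sat for 2 hours at ambient temperature; polarization of fluorescence then indicated loss of VDR binding to peptide SRC2-3.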
GLS inh = blocks human kidney-isoform glutaminase activity; GLS enzymatic activity, qHTS titration; 410,000 compounds, 0.21% hits; Potency, µM (doses to about 45.5 µM), usual class: inhibitors; O94925
Target sequence (O94925 whole entry, looked up, canonical isoform): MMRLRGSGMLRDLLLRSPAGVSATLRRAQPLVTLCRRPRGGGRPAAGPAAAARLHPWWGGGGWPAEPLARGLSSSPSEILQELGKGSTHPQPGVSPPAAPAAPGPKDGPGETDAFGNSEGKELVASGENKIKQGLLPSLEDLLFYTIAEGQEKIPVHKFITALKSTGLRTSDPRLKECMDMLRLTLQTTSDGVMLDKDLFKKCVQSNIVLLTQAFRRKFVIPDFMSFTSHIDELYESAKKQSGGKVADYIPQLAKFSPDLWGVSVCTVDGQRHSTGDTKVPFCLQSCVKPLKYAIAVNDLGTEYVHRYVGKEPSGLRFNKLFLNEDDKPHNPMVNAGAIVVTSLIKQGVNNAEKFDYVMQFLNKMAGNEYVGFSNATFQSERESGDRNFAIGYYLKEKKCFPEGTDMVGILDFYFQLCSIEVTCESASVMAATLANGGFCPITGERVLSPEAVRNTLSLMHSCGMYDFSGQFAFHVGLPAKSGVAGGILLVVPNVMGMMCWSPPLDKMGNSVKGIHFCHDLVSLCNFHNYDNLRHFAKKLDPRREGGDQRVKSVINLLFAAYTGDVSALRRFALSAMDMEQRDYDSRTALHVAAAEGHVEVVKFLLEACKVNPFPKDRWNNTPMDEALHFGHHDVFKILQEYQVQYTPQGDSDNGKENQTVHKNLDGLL
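hKGA in 45 mM KH2PO4 (pH 8.2), 0.02% Tween-20 with compound, then 1mM L-Glutamine (stock as added) plus glutamate oxidase/HRP/Amplex red coupling mix. Fluorescence read initially and after 30 min at RT; signal change reflects glutamate formation.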
TrxR1 substrate = rat thioredoxin reductase 1 substrate activity; O89049; purified TrxR1 substrate turnover, NADPH consumption readout; Potency, µM (doses to about 114 µM); 390,000 compounds, 0.01% hits; note: nearly all actives have a fitted effect of over 50% in size
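Rat TrxR1, dispensed at 90 nM, was prereduced with 400 uM NADPH (final) for 5 min at ~22 deg C, then incubated with compound 15 min before 400 uM selenite. A first-read NADPH fluorescence drop versus no-compound background flagged substrates.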
TrxR1 inh = rat TrxR1 inhibition; O89049; recombinant rTrxR1, NADPH fluorescence consumption, selenite substrate; Potency, µM (titrated, usually from 114 µM), hits mostly inhibitors; 390,000 compounds, 1% hits; AID 588453; note: nearly all actives have a fitted effect of over 65% in size
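Rat TrxR1 (90 nM in the dispensed reagent) was pre-reduced with 400 uM NADPH for 5 min at room temperature, then incubated with compound for 15 min. After 400 uM selenite was added, NADPH fluorescence (Ex 340/Em 450 nm) was followed for 8 min.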
Each line names hits and unclear results; the compound was inactive in the other large screens; ! = a repeat was not active. Calls come from the whole dose curve; as a rule, active = well fitted curve in the direction sought with a large enough effect; inconclusive = small, poorly fitted or top-dose-only effect, or another doubt; inactive = no such curve, though single readings can be large; an effect the other way counts as inactive or inconclusive.

COC(=O)c1c(NC(=O)CCc2ccc(C)o2)sc(C)c1C	Sfp inh 20µM, VDR inh inconclusive, TrxR1 inh inconclusive
COc1ccc(-c2nn(-c3ccccc3)cc2C(=O)NCC(c2cccs2)N2CCOCC2)cc1 (configuration not stated)	GCN5L2 inh inconclusive (no result: Sfp inh)
Cc1cccc(N2CCN(C(=O)CCNS(=O)(=O)c3ccc4c(c3)CCN4C(=O)C3CC3)CC2C)c1 (configuration not stated)	none (no result: Sfp inh)
Cc1cc(NC(=O)CSc2nc(Cc3ccc(O)cc3)c(C)[nH]2)no1	TrxR1 inh 15.8µM
C(=C\c1nc(N2CCCCCC2)c2ccccc2n1)/c1ccccc1	Sfp inh 28µM
COc1ccc(NCc2cccn2-c2nnc(N3CCCCCC3)s2)cc1	none (no result: Sfp inh)
Cc1ccc(CN(Cc2ccco2)C(=S)Nc2ccccc2C)cc1	none
Oc1ccc(NCc2ccc(OCc3ccccc3)cc2)cc1	Sfp inh 56µM, VDR inh 89µM, GLS inh 11µM!, TrxR1 inh 28µM!
Cc1ccc(NC(=O)CN2C(=O)N/C(=C/c3ccco3)C2=O)cc1	GCN5L2 inh inconclusive, Sfp inh 45µM
OCC[C@H]1C[C@H](O)[C@@H](O)[C@]2(OCCc3ccccc32)O1	none (no result: Sfp inh)
COc1cc(Cl)c(C)cc1NC(=O)CSc1nc2c(c(=O)[nH]1)CCC2	none (no result: Sfp inh)
Fc1ccc(F)c(C2=NNC(=NCC3CCCO3)SC2)c1 (configuration not stated)	GCN5L2 inh inconclusive, Sfp inh 44.7µM
Cn1cnc([N+](=O)[O-])c1SCC(=O)NN	Sfp inh 56µM
Cc1sc(NC(=O)CCC(=O)O)c(C(N)=O)c1-c1ccccc1	Sfp inh 35µM, VDR inh inconclusive
Cc1ccc(-n2cc(-c3ccccc3)c3c(NC4CCCC4)ncnc32)cc1	none (no result: Sfp inh)
Clc1cccc(-c2sc(Nc3ccccc3)n[n+]2-c2ccccc2)c1Cl	Sfp inh 50µM
O=C(CN1C(=O)CC(c2ccco2)Sc2ccccc21)Nc1ccc(Br)cc1 (configuration not stated)	none (no result: Sfp inh)
Cc1ccc(O)c2ncccc12	none (no result: TrxR1 substrate, TrxR1 inh)
O=C(NCc1cccs1)c1ccc(CSc2nc3cccnc3n2Cc2ccccc2F)cc1	none (no result: Sfp inh)
Cc1cccc(Oc2nc(-c3ccccn3)nc3ccccc23)c1	Sfp inh 71µM
CC(=O)OCCCNc1cc(Sc2ccc(C)cc2)c2nonc2c1[N+](=O)[O-]	VDR inh inconclusive, TrxR1 inh 11.2µM
CCOC(=O)C1=C(C)OC2(O)c3ccccc3C(=O)C12O (configuration not stated)	VDR inh 5.01µM
C=C1[C@@H](O)[C@H](CC(C)C)N(Cc2ccccc2Br)S1(=O)=O	TrxR1 inh 5.01µM (no result: GCN5L2 inh, Sfp inh)
Oc1ccc(/C=N/Nc2nccnc2Cl)cc1	none
FC(F)(F)c1ccccc1/C=N/n1c(C2CCCCC2)n[nH]c1=S	Sfp inh inconclusive
Cc1ccc(-n2c(SCC(=O)NCc3ccco3)nc3nc4c(cc3c2=O)COC(C)(C)C4)cc1	Sfp inh 25.1µM
N#CCCN(Cc1cccnc1)C(=S)NC(=O)c1ccco1	none
CCSc1nnc(-c2cccnc2)n1Cc1ccco1	Sfp inh 40µM, TrxR1 inh inconclusive
CCOC(=O)N1CCN(C(=O)c2ccc(-n3c(C)ccc3C)cc2)CC1	none
COc1ccc(-c2nc3ccc(NC(C)=O)cc3c(=O)n2Cc2ccccc2)cc1COc1ccc(NC(C)=O)cc1	TrxR1 inh 20µM (no result: GCN5L2 inh, Sfp inh, GLS inh)
C=CC1=CCN(S(=O)C(C)(C)C)[C@@H]1CCO (some centres not stated)	TrxR1 inh 50.1µM (no result: GCN5L2 inh, Sfp inh)
COc1c(Cl)cc(C(=O)O)cc1Cl	none (no result: GCN5L2 inh, Sfp inh)
CCN1C(=O)CC(c2ccco2)Sc2ccccc21 (configuration not stated)	Sfp inh 39.8µM
C=CCn1c(NC(=O)c2ccc(Br)o2)c(C(=O)OCC)sc1=S	GCN5L2 inh inconclusive, Sfp inh inconclusive, VDR inh 89µM, TrxR1 inh inconclusive
CC1(CCl)N([O-])C2=C(CCCC2)[N+]1=O (configuration not stated)	Sfp inh 35µM
CCCCC(=O)NNC(=S)NC(=O)c1cccc([N+](=O)[O-])c1	VDR inh inconclusive, TrxR1 inh inconclusive
C[C@@H]1NS(=O)(=O)[C@H]2C[C@@H]3C=C[C@]2(O3)[C@H]1OC(=O)c1ccc(C(C)(C)C)cc1	none (no result: Sfp inh)
COc1ccccc1NC(=O)Cc1csc(NC(=S)Nc2ccc(C)cc2)n1	Sfp inh inconclusive, TrxR1 inh 8.91µM
CCOC(=O)c1c(NC(=S)Nc2cc([N+](=O)[O-])ccc2OC)sc2c1CCCCC2	Sfp inh 22µM (no result: VDR inh, GLS inh, TrxR1 substrate, TrxR1 inh)
O=C(Cn1nnc(-c2ccccc2)n1)N=Nc1c(O)[nH]c2ccccc12	Sfp inh 89µM
CCOC(=O)c1oc2ccccc2c1CN1CCN(c2ccccc2)CC1	none
C[C@H](NC(=O)OC(C)(C)C)c1nnc(SCc2c(F)cccc2Cl)o1	VDR inh 89µM (no result: Sfp inh)
Cc1cc2c(c(=O)n1Cc1cccnc1)C(c1cccs1)C(C#N)=C(N)O2 (configuration not stated)	Sfp inh 79.4µM, TrxR1 inh inconclusive
COc1ccc(CNC(=O)CC2C(=O)NCCN2CC(C)(C)C)c(OC)c1 (configuration not stated)	TrxR1 inh inconclusive
Cc1nnc(Nc2ccc(Cl)c(C(F)(F)F)c2)[nH]c1=O	none
CN(C(=O)c1ccc(NC(=O)Cc2ccc(NC(=O)C3CCCN(C(=O)C4CCCC4)C3)cc2)cc1)C1CC1 (configuration not stated)	none (no result: Sfp inh)
CCOC(=O)c1ccc(Oc2nc(NC(C)(C)C)nc(N(C)C)n2)cc1	none
Cn1cccc1C(=O)N1CCC2(CC1)CN(Cc1ccc(C#N)cc1)C2	none (no result: GLS inh, TrxR1 substrate, TrxR1 inh)
CN(C)C(=S)c1ccccc1	Sfp inh 20µM, VDR inh inconclusive
CCN(CC)S(=O)(=O)c1ccc(N2CCOCC2)c(NS(=O)(=O)c2cccs2)c1	none (no result: Sfp inh)
CCOc1ccc(-c2nnc3sc(COc4ccccc4)nn23)cc1	none
CN(C)/[N+]([O-])=N/Oc1cc(O/[N+]([O-])=N/N2CCCC2CO)c([N+](=O)[O-])cc1[N+](=O)[O-] (configuration not stated)	Sfp inh 79.4µM, TrxR1 inh inconclusive (no result: GCN5L2 inh, GLS inh)
COc1ccc(-c2cn3c(n2)sc2cc(C(=O)NCc4ccccc4)ccc23)cc1	none (no result: Sfp inh)
CCCCn1c(SCC(=O)Nc2sc3c(c2C(N)=O)CCC3)nnc1-c1ccccc1	VDR inh inconclusive, TrxR1 inh 35µM (no result: GCN5L2 inh, Sfp inh)
Cn1c2ccccc2c2c(C(=O)NCc3ccco3)cn(C3CCCCC3)c(=O)c21	Sfp inh inconclusive, TrxR1 inh 20µM
Cc1ccc(S(=O)(=O)c2nc(-c3cccs3)oc2N2CCC(C)CC2)cc1	none (no result: Sfp inh)
Cc1ccc(CNC(=O)C(=O)NCCC2CCCCN2S(=O)(=O)c2ccccc2)cc1 (configuration not stated)	VDR inh inconclusive (no result: Sfp inh)
CCN(CC(=O)N1CCN(Cc2ccccc2)CC1)S(=O)(=O)c1ccc(C)cc1	TrxR1 inh inconclusive
CN(CCOc1ccccc1)CC(=O)Nc1ccc(Cl)c(S(=O)(=O)N(C)C)c1	Sfp inh 56µM

High-throughput results: PubChem, National Center for Advancing Translational Sciences (NCATS)
